Test results taken from ChEMBL document CHEMBL4513143, “CO-ADD screening of University of Natural Resources and Life (Austria) compounds”.
Entries with a potency or affinity are not part of this list.

Columns and labels:
Klebsiella pneumoniae = conditions: Concentration 32 ug.mL-1; ASSAY_TEST Inhibition of Bacterial Growth; detection method Absorption (OD600); MEDIA CAMHB; plate type 384well; NBS; CORNING #3640; time 18 hr
Candida albicans = conditions: 32 ug/mL
Cryptococcus neoformans = conditions: Concentration 32 ug.mL-1; ASSAY_TEST Inhibition of Fungal Growth; detection method Resazurin; Absorption (OD600-OD570); plate type 384well; NBS; CORNING #3640

With `[N-]=[N+]=NC[C@H]1OC(O)[C@@H](O)[C@@H]1O` (stereo partly drawn) the Inhibition (Klebsiella pneumoniae) was 29.69%, the Inhibition (Candida albicans) was 3.08% and the Inhibition (Cryptococcus neoformans) was -7.43%.
